Data reported in the supplement of paper PMC6522484.
± gives the standard deviation of the averaged measurements.

Experiments:
DLD1 [1] = test: cell viability (CellTiter-Glo) relative to plate median (fraction of plate median); higher = more viable cells; details: 5 µM; treatment time 24 h; reporter: 7TFP
Outline: (§1)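 Colorectal cancer cell lines stably transduced with lentiviral TCF/Wnt firefly luciferase reporters (7TFP or TCF4/Wnt) were seeded in 384-well plates. 24 h later they received library compounds at a final 5 µM for 24 h. Parallel plates were read for firefly luciferase or CellTiterGlo luminescence on a Tecan F500 reader. Each well's signal was normalised to the plate median (webcellHTS2, additive, no log transformation), and the mean of two independent replicates is reported.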

HCT116 = test: as above; details: 5 µM; treatment time 24 h; reporter: TCF4/Wnt
Outline: as §1

SW480 [2] = test: as above; details: 5 µM; treatment time 24 h; reporter: 7TFP
Outline: as §1

DLD1 [3] = test: TCF/Wnt firefly luciferase reporter signal relative to plate median (fraction of plate median); higher = higher Wnt reporter signal; details: 5 µM; treatment time 24 h; reporter: 7TFP
Outline: as §1

SW480 [4] = test: as above; details: 5 µM; treatment time 24 h; reporter: 7TFP
Outline: as §1

SMILES	cell viability (DLD1 [1])	cell viability (HCT116)	cell viability (SW480 [2])	TCF/Wnt firefly luciferase reporter signal (DLD1 [3])	TCF/Wnt firefly luciferase reporter signal (SW480 [4])
C=CCc1ccc(OC)cc1	1.06 ± 0.092	1 ± 0.025	1.03 ± 0.035	1.2 ± 0.11	1.025 ± 0.0071
CO[C@H]1C[C@H](O[C@H]2CC[C@@]3(C)[C@H](CC[C@@H]4[C@@H]3CC[C@]3(C)[C@@H](C5=CC(=O)OC5)[C@@H](OC(C)=O)C[C@]43O)C2)O[C@@H](C)[C@@H]1O	1.26 ± 0.028	0.486 ± 0.31	1.31 ± 0.13	0.123 ± 0.13	0.171 ± 0.12
COc1c2c(cc3c1OCO3)CC[N+](C)=C2	0.978 ± 0.046	0.945 ± 0.072	0.991 ± 0.07	1 ± 0.036	1.075 ± 0.0071
CCC(C)C(=O)c1c(O)c(C)c2oc3c(C)c(O)c(C(=O)C(C)CC)c(O)c3c2c1O (stereo not given)	0.997 ± 0.033	0.95 ± 0.11	0.998 ± 0.045	0.9565 ± 0.0035	0.9575 ± 0.0092
CC(C)N(CCC(C(N)=O)(c1ccccc1)c1ccccn1)C(C)C (stereo not given)	0.914 ± 0.077	0.964 ± 0.029	0.981 ± 0.011	1.16 ± 0.071	1.13 ± 0.014
CC1=NCCc2c1[nH]c1cc(O)ccc21	0.971 ± 0.069	1.01 ± 0.11	1.02 ± 0.014	1.02 ± 0.17	0.988 ± 0.031
O=C([O-])Cc1ccccc1.[Na+]	0.97 ± 0.0057	0.906 ± 0.1	0.971 ± 0.021	0.923 ± 0.04	0.896 ± 0.0042
CNC(C)(C)Cc1ccccc1	1.02	1.01 ± 0.021	1.06 ± 0.014	1.09	0.932 ± 0.04
CNC(C)C(O)c1ccccc1 (stereo not given)	1.08 ± 0.021	1.09 ± 0.014	1.07 ± 0.042	1.1 ± 0.078	0.905 ± 0.071
O=C(O)CC[N+](=O)[O-] [BOVINOCIDIN (3-nitropropionic acid)]	0.951 ± 0.025	1.05 ± 0.042	0.986 ± 0.02	1.01 ± 0.042	1.05 ± 0.1
Cl[C@H]1[C@H](Cl)[C@@H](Cl)[C@@H](Cl)[C@H](Cl)[C@H]1Cl	1.05 ± 0.014	1.035 ± 0.0071	1.04 ± 0.042	1.05 ± 0.05	1.15 ± 0.05
C[C@@H]1C(=O)O[C@H]2[C@H]1CC[C@@]1(C)C=CC(=O)[C@@]3(C)O[C@@]213 [EPOXY (4,5alpha)-4,5-DIHYDROSANTONIN]	0.995 ± 0.064	1.17 ± 0.071	1 ± 0.023	0.966 ± 0.09	0.902 ± 0.042
CC1=C2C(=CO[C@H](C)[C@H]2C)C(O)=C(C(=O)O)C1=O	0.939 ± 0.076	1 ± 0.022	0.923 ± 0.027	0.861 ± 0.13	0.9055 ± 0.0035
CC(C)=CCOc1c2occc2cc2ccc(=O)oc12	1.03 ± 0.086	0.997 ± 0.1	1.01 ± 0.014	1.12 ± 0.05	0.998 ± 0.16
NC(N)=NOCC[C@H](N)C(=O)O	1.08 ± 0.092	1.03 ± 0.035	1.03 ± 0.035	1.05 ± 0.042	0.991 ± 0.013
Oc1cccc2cccnc12	0.9665 ± 0.0035	0.967 ± 0.075	1.1 ± 0.028	1.03 ± 0.09	0.793 ± 0.037
O=C1C[C@@H]2OCC=C3CN4CC[C@]56c7ccccc7N1[C@H]5[C@H]2[C@H]3C[C@H]46	1.06 ± 0.14	0.963 ± 0.015	1.05 ± 0.071	0.927 ± 0.044	0.997 ± 0.089
COc1ccc2c3c([nH]c2c1)C(C)=NCC3	1.03 ± 0.059	0.971 ± 0.069	0.999 ± 0.03	1.25 ± 0.021	1.15 ± 0.071

SMILES	cell viability (DLD1 [1])	cell viability (HCT116)	cell viability (SW480 [2])	TCF/Wnt firefly luciferase reporter signal (DLD1 [3])	TCF/Wnt firefly luciferase reporter signal (SW480 [4])
COS(C)(=O)=O	1.07 ± 0.071	0.901 ± 0.021	1.015 ± 0.0071	0.98 ± 0.14	0.958 ± 0.074
C[C@@H]1C[C@H](O)[C@@]2(O)[C@]13CC(=O)OC[C@@]2(C)[C@@](C)(O)C(=O)C3	1.115 ± 0.0071	1.03 ± 0.068	1.04 ± 0.021	1.05 ± 0.071	1.03 ± 0.054
NCC(CC(=O)O)c1ccc(Cl)cc1 (stereo not given)	0.998 ± 0.088	0.9975 ± 0.0035	1.03 ± 0.028	0.897 ± 0.1	1.02 ± 0.12
COc1cc2c(cc1OC)[C@@H]1C(=O)c3ccc(OC)c(CC=C(C)C)c3O[C@@H]1CO2	0.943 ± 0.11	0.849 ± 0.042	0.992 ± 0.011	0.848 ± 0.069	0.947 ± 0.13
COc1cc([C@@H]2c3cc4c(cc3[C@H](OC(C)=O)[C@H]3COC(=O)[C@H]23)OCO4)cc(OC)c1OC	0.91 ± 0.17	0.567 ± 0.042	1.205 ± 0.0071	0.759 ± 0.0078	0.702 ± 0.02
COc1cc([C@@H]2c3cc4c(cc3[C@H](O)[C@H]3COC(=O)[C@H]23)OCO4)cc(OC)c1OC	0.903 ± 0.091	0.552 ± 0.075	0.95 ± 0.14	0.831 ± 0.34	0.783 ± 0.061
O=C(O)CCCc1ccc(N(CCCl)CCCl)cc1	1.02 ± 0.035	0.958 ± 0.011	1.02 ± 0.067	0.974 ± 0.037	0.966 ± 0.0028
CON1C(=O)[C@H]2NC(=O)[C@]13Oc1cc(O)c(Cl)cc1[C@@H]3SS2 [Aspirochlorine]	0.736 ± 0.087	0.918 ± 0.017	0.841 ± 0.026	0.981 ± 0.28	1 ± 0.035
Cc1cc(O)ccc1Cl	1.04 ± 0.035	0.994 ± 0.023	1.02 ± 0.028	0.941 ± 0.015	0.834 ± 0.069
O=[N+]([O-])c1ccc(O)c([N+](=O)[O-])c1	0.981 ± 0.042	0.953 ± 0.034	0.905 ± 0.098	0.966 ± 0.13	1.03 ± 0.035
CC1(C)C2CC(=O)[C@]3(C)C(CC[C@@]4(C)[C@H](c5ccoc5)OC(=O)[C@H]5O[C@]543)[C@@]2(C)C(=O)C[C@H]1O (stereo not given in full)	1.015 ± 0.0071	0.988 ± 0.018	1.01 ± 0.071	0.918 ± 0.037	0.965 ± 0.079
C[C@H]1C(=O)O[C@@H]2CCN3CC=C(COC(=O)[C@](C)(O)[C@]1(C)O)[C@H]23	1 ± 0.023	1.04 ± 0.09	1.015 ± 0.0071	0.919 ± 0.035	0.998 ± 0.06
CC(C)(C)NCC(O)c1ccccc1Cl (stereo not given)	1.045 ± 0.0071	1.04 ± 0.079	1.04 ± 0.028	0.949 ± 0.027	1.06 ± 0.057
COc1ccc2c(c1OC)C(=O)O[C@@H]2[C@H]1c2cc3c(cc2CCN1C)OCO3	1.05 ± 0.042	1.1 ± 0.078	1.1 ± 0.035	1.18 ± 0.05	1.04 ± 0.097
Oc1ccc2c3c1O[C@H]1[C@@H](O)CC[C@@]4(O)[C@@H](C2)N(CC2CCC2)CC[C@]314	1 ± 0.067	1 ± 0.014	0.942 ± 0.082	0.979 ± 0.03	1.06 ± 0.064
Cc1ccc(-c2nc3ccc(C)cn3c2CC(=O)N(C)C)cc1	1.02 ± 0.035	1.09 ± 0.16	0.955 ± 0.056	1.13 ± 0.085	0.988 ± 0.06
O=P1(N(CCCl)CCCl)NCCCO1 (stereo not given)	1.03 ± 0.035	0.955 ± 0.015	0.959 ± 0.051	1.1 ± 0.18	0.92 ± 0.014
NC(=O)CN1CCCC1=O	1.02 ± 0.051	1.01 ± 0.092	0.955 ± 0.024	0.925 ± 0.023	1.15 ± 0.05
